Test system: Inhibin beta A chain (activin A)
Experiment: INHBA (activin A) binders on microarrays, primary screen, biochemical, small-molecule microarray, 635 nm fluorescence scan (AID 1107);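 further: mouse activin A protein probed at 4.33 µg/mL on printed slides; score merges bound-protein fluorescence near 667 nm with spot signal-to-noise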
Settings: small-molecule microarray binding, higher = more signal

Structure (SMILES)	composite z-score
CCOC(=O)C1=CCC(c2ccc(C)cc2)N(S(=O)(=O)c2ccc(C)cc2)C1 (stereo not given)	1.42
CN(C)CCCNC(=O)[C@@]1(c2ccc([N+](=O)[O-])cc2)CC(=O)N(C2CCCCC2)[C@@H]1c1ccc(CO)cc1	1.27
CC(=O)N1Cc2ccccc2C[C@@]2(COC(c3ccc(OCCCO)cc3)=N2)C1=O	1.09
COCCOC(=O)N1C(=O)[C@@]2(c3cc(C#CC4=CCCCC4)ccc31)[C@H](C(=O)Nc1nc3ccccc3s1)[C@H]1C(=O)O[C@H](c3ccccc3)[C@H](c3ccccc3)N1[C@@H]2c1ccc(OCCO)cc1	0.91
C=CC[C@]1(C(=O)N2CCCCC2)N=C(c2ccc(OCCCO)cc2)O[C@H]1c1ccccc1	1.11
O=C1NCC(=O)N2[C@@H]1C[C@@H](C(=O)O)[C@H]2c1cccc(OCCO)c1	1.74
O=C1O[C@H](c2ccccc2)[C@H](c2ccccc2)N2[C@H]1[C@@H](C(=O)O)[C@]1(C(=O)Nc3ccc(C#CCCO)cc31)[C@H]2c1ccc(O)cc1	1.18
C=CCOC(=O)[C@H]1[C@@H]2C(=O)O[C@@H](c3ccccc3)[C@@H](c3ccccc3)N2[C@@H](c2ccc(OCCOC(=O)[C@@H]3C[C@@H]4C(=O)N[C@@H](CCCCN(C)C)C(=O)N4[C@@H]3c3ccc(O)cc3)cc2)[C@]12C(=O)Nc1ccc(I)cc12	-0.389
CC(C)(C)OC(=O)CC[C@]12N=C(c3ccc(OCCCO)cc3)O[C@H]1c1ccccc1N(CCS(=O)(=O)c1ccccc1)C2=O	0.924
CN(C)C(=O)[C@@]1(Cc2ccccc2CN=[N+]=[N-])N=C(c2ccc(OCCCO)cc2)O[C@H]1c1ccccc1	0.823
COc1cc2c(cc1OC)CN(C(=O)[C@H]1[C@@H]3C(=O)O[C@@H](c4ccccc4)[C@@H](c4ccccc4)N3[C@@H](c3ccc(O)cc3)[C@]13C(=O)Nc1ccc(C#CC4=CCCCC4)cc13)CC2	-0.301
CN1C(=O)C2C=CC(C(O)c3cc(C(F)(F)F)cc(C(F)(F)F)c3)N(N3CCCCC3)C2C1=O (stereo not given)	0.291
COCC(=C=CC[C@H](O)c1ccccc1OCCO)C[C@H](O)c1cc(Cl)cc(Cl)c1O	0.282
CCCN1C(=O)[C@]2(CCS(=O)(=O)c3ccccc3)N=C(c3ccc(OCCCO)cc3)O[C@@H]2c2ccccc21	0.916
COc1cc2c(cc1OC)CN(C(=O)[C@H]1[C@@H]3C(=O)O[C@@H](c4ccccc4)[C@@H](c4ccccc4)N3[C@@H](c3ccc(O)cc3)[C@]13C(=O)Nc1ccc(C#CCNC(N)=O)cc13)CC2	0.544
CN(C)CCCNC(=O)[C@@]1(C)c2ccccc2C(=O)N(Cc2cc(F)cc(C(F)(F)F)c2)[C@H]1c1ccc(CO)cc1	0.376
O=C1C2C=CC(C(O)C3CCCCC3)N(Nc3ccc([N+](=O)[O-])cc3)C2C(=O)N1c1ccccc1 (stereo not given)	-1.28
O=C1OCCC/C=C\[C@H]2OC34C=CCN(c5ccc6ccccc6c5)C(=O)[C@H]3N(CCCCCCO)C(=O)[C@@H]4C12 (stereo not given in full)	0.998

Structure (SMILES)	composite z-score
COCCOC(=O)N1C(=O)[C@@]2(c3cc(C#CCNC(N)=O)ccc31)[C@H](C(=O)NC[C@H](O)c1ccccc1)[C@H]1C(=O)O[C@H](c3ccccc3)[C@H](c3ccccc3)N1[C@@H]2c1ccccc1OCCO	1.05
CC(C)(C)OC(=O)CC[C@@]12N=C(c3ccc(OCCCO)cc3)O[C@@H]1c1ccccc1N(CCS(=O)(=O)c1ccccc1)C2=O	1.05
COC(=O)[C@@]1(Cc2ccc(F)cc2)[C@H]2c3cc(C(=O)N4CCCC4)n(Cc4cc(C)n(C)n4)c3C[C@H]2CN1C(=O)c1ccccc1	1.28
COC(=O)c1c(CC[C@@H](CO)NC(=O)N2CCC[C@H]2Cn2cc(-c3ccccn3)nn2)oc(C(C)=O)c1C(=O)OC	0.113
CCOC(=O)[C@H]1CC=C2CC1C(=O)N1CCC[C@@H]1[C@@H]2O[Si](C)(C)C(C)(C)C (stereo not given in full)	0.928
C=CCC(OC(C)=O)[C@@H]1[C@@H](N(Cc2ccc(-c3ccccc3)cc2)C(=O)Cc2ccc(F)cc2)c2cc(OCCCO)ccc2N1C(=O)c1ccc(-c2ccccc2)cc1 (stereo not given in full)	0.778
CCOC(=O)C[C@H]1[C@H](OC(=O)Cc2ccc3c(c2)OCO3)[C@@H](NC(=O)c2ccc(-c3ccccc3)cc2)c2cc(OCCCO)ccc2N1C(=O)c1ccc2ccccc2n1	-0.0169
COCCCNC(=O)[C@@]1(Cc2ccccc2)N=C(c2ccc(OCCCO)cc2)O[C@H]1c1ccccc1	1.01
NC(=O)[C@@H]1[C@H]2C(=O)O[C@H](c3ccccc3)[C@H](c3ccccc3)N2[C@H](c2ccc(O)cc2)[C@@]12C(=O)Nc1ccc(C#CC3(O)CCCCCC3)cc12	-0.257
COc1cc2c(cc1O)C(C1CC1)N(Cc1cc3c(cc1Br)OCO3)CC2 (stereo not given)	-0.13
CCCCCC1=C2CNC(CCC)(C(=O)OC)C=C2C(C)C1=O (stereo not given)	1.14
COc1ccc(C(O)C2C=CC3C(=O)NC(=O)C3N2Nc2ccccn2)c2ccccc12 (stereo not given)	0.804
COC(=O)C(CC#Cc1ccc2c(c1)[C@]1(C(=O)N2)[C@H](C(=O)O)[C@H]2C(=O)O[C@H](c3ccccc3)[C@H](c3ccccc3)N2[C@@H]1c1ccc(O)cc1)C(=O)OC	-1.07
CC1(C)[C@@H]2CC(C(O)C3C=CC4C(=O)N(c5ccccc5)C(=O)C4N3Nc3ccccc3)=C[C@H]1C2 (stereo not given in full)	1.2
COc1ccc([Si](C)(C)[C@H]2[C@H](CCn3cc([C@H](O)c4ccccc4)nn3)O[C@@]3(C(=O)N(Cc4cccc(N5CCOC5=O)c4)c4ccccc43)[C@@H]2C)cc1	0.464
COc1cc2c(cc1O)C=[N+](Cc1cccc(OC(F)(F)F)c1)CC2	0.994
COC(=O)[C@@]1(Cc2ccc(OC)cc2)[C@H]2c3cc(C(=O)N(C)C)n(CCN4CNCC4=O)c3C[C@H]2CN1C(=O)c1ccccc1	0.712
